Assay outcomes from PubChem BioAssay.
PPC-1+TRAIL kill: PPC-1 cancer cell killing with TRAIL present; 220,000 tested, 0.41% active; PPC-1 cells + TRAIL, ATPLite viability luminescence; cell killing (% activity), % at 4 µM or 5 µM;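 active = cell killing above 50% in the first pass at 4 µM, then a duplicate retest at 5 µM averaging 50% or more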;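 also: plate controls were cells with TRAIL plus DMSO for no effect and medium-only wells lacking cells for full effect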
STAT3 inh-1: reduces IL-6 driven STAT3 reporter signal; U3A cells, IL-6 STAT3-luciferase reporter, luminescence; host cell line lacks STAT1; inhibition, % at 5.5 µM; 190,000 tested, 0.89% active; AID 862;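 active = inhibition above the mean inhibition across all screened compounds plus 3 SD, cut at about 44% in these data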;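 also: 0% = DMSO only wells and 100% = 100 µM nifuroxazide control wells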
TRAIL sens C8: sensitizes caspase-8 expressing cells to TRAIL; NB7+C8 cells + TRAIL, ATPlite viability luminescence; inhibition (viability loss, TRAIL sensitization), % at 10 µM; 360,000 tested, 1% active; AID 624354;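 active = compounds causing at least 50% loss of cell viability in the single-dose screen, relative to plate controls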
STAT1 inh: inhibitors of IFN-gamma induced STAT1 signaling; NIH 3T3 STAT1-luciferase reporter, luminescence; inhibition, % at 5.5 µM; 200,000 tested, 0.35% active;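 active = inhibition above a set limit, the mean inhibition across all tested compounds plus 3 SD, cut at about 34% in these data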;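 also: 0% = IFN-gamma with DMSO and 100% = IFN-gamma with 300 µM nifuroxazide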
Platelet DG rel: platelet dense granule release activity; human platelet-rich plasma, SFLLRN dense granule ATP release, luminescence; inhibition, %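 (compounds screened at 7.5 µM in platelet-rich plasma)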; AID 1663; 300,000 tested, 0.22% active;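 active = mean replicate score, as percent of positive control, at or above 50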
STAT3 inh-2: confirmation of STAT3 signaling inhibitors | U3A cells, IL-6 STAT3 luciferase reporter, luminescence; cell line lacks STAT1 | shares compounds with STAT3 inh-1 | inhibition, % at 5.7 µM | 1,200 tested, 45% active | AID 1265;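 active = inhibition above the hit cutoff computed for the primary STAT3 screen, cut at about 44% in these data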;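 also: 0% = IL-6 plus DMSO and 100% = IL-6 plus nifuroxazide control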
NFkB inh STAT3ct: counter-screen for STAT3 inhibitors: NF-kappaB inhibition; shares compounds with STAT3 inh-1; HEK293T NF-kB luciferase reporter, TNF-alpha induced; inhibition, % at 5.7 µM; 1,200 tested, 36% active;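 active = inhibition above the mean of solvent-only control wells plus 3 SD, cutoff set per campaign, cut at about 13% in these data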;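 also: 0% = TNF-alpha with DMSO and 100% = TNF-alpha with MG high control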
STAT1 inh STAT3c: STAT1 inhibition in STAT3 inhibitor counter-screen; shares compounds with STAT3 inh-1; inhibition, % at 5.7 µM; AID 1317; NIH 3T3 STAT1-luciferase reporter, IFN-gamma induced, luminescence; 1,200 tested, 27% active;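 active = inhibition above the mean plus 3 SD of solvent-only control wells, limit set per screening run, cut at about 16% in these data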;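 also: 0% = DMSO with IFN-gamma and 100% = nifuroxazide control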
The depositor's hits bear a star; / = no result given. Rows were chosen to be rich in hits. Some 1.6% of all compounds tested hit in one or more screens of this group.

SMILES	PPC-1+TRAIL kill	STAT3 inh-1	TRAIL sens C8	STAT1 inh	Platelet DG rel	STAT3 inh-2	NFkB inh STAT3ct	STAT1 inh STAT3c
COc1cccc(COc2cc3ccccc3nc2C)c1	-5.7	80.4*	20.3	15.3	4.2	76.2*	20.6*	7.5
CN(C)/C=C/C(=O)c1cnc(-c2ccc(Cl)cc2)s1	7.2	43.4*	29.1	-36.2	1.4	12.7	-32.5	-65.7
CC(=O)Nc1cccc(-c2cn3ccc(C)cc3n2)c1	26.8	25.3	46.8	-32.7	1.1	/	/	/
CC(=O)N1CCc2cc(S(=O)(=O)NC3CCCc4ccccc43)ccc21 (centres undefined)	9.3	47.6*	11.9	19.0	/	46.0*	0.8	8.9
Cn1cc(Cc2ccc(C(=O)NCc3ccccc3)cn2)c2ccccc21	/	/	-2.9	/	/	/	/	/
Cc1cc(Nc2ccccc2)c2c([N+](=O)[O-])ccc(C)c2n1	22.4	8.1	5.5	7.4	1.1	/	/	/
CCOC(=O)c1sc2nc(CC(=O)OC)nc(NCc3ccc(Cl)cc3)c2c1C	-1.5	44.2*	5.8	5.6	-0.4	49.8*	11.7	14.3
CC(C)NC(=O)c1cc(-c2ccc(F)cc2OC(C)C)n[nH]1	/	/	-4.7	/	/	/	/	/
COc1ccccc1-c1ccc2c(c1)C(C)(Cc1ccc(F)c(Cl)c1)C(=O)N2 (centres undefined)	/	/	-11.4	/	/	/	/	/
Cn1c(=O)oc2cc(S(=O)(=O)N3CCCC(C(=O)N4CC=C(c5ccccc5)CC4)C3)ccc21 (centres undefined)	20.8	56.5*	/	23.1	/	44.3*	6.5	11.8
O=C(CSc1ccc2ccccc2c1)Nc1ccncc1	8.0	49.5*	3.9	6.1	-5.1	44.6*	-2.6	-0.8
CC(=O)Nc1ccc(C(=O)N2CCCCC2c2cc(C(=O)NCc3ccc(F)cc3)no2)cc1 (centres undefined)	/	/	-2.0	/	/	/	/	/
O=C(Nc1cccc(Cl)c1)Nc1cnccn1	/	/	-7.1	/	-9.9	/	/	/
COc1cc(OC)cc(C(=O)O/N=C(\N)c2cccc(C)c2)c1	/	/	31.7	/	0.9	/	/	/
O=C(c1ccccc1)c1cnc(-c2ccccc2)s1	12.7	52.1*	11.2	-33.0	4.8	16.9	-30.5	-76.8
COc1ccc(-n2cc(C(=O)c3ccccc3O)cn2)cc1	16.5	65.4*	50.2*	-0.2	23.0	14.3	11.9	-101.7
Cc1nc2ccc(NC(=O)c3cc(S(=O)(=O)N(C)c4ccccc4)ccc3Cl)cc2s1	10.1	54.7*	33.7	20.6	-5.2	64.5*	26.1*	26.6*
O=C(/C=C/Nc1ccc(F)cc1Br)c1ccccc1	84.8*	86.3*	95.2*	18.0	52.3*	76.1*	62.4*	33.0*
O=C(COc1ccc(F)cc1Br)Nc1ccccc1N1CCOCC1	/	/	-0.4	/	/	/	/	/
O=C1NC[C@@H](CCCCN2C[C@H](Cc3ccc(O)cc3)N(CCc3ccccc3)C(=O)C2=O)N(CC2CCCCC2)C1=O	/	/	2.8	/	/	/	/	/
CC(=O)c1cn(CC(=O)Nc2ccc(C)cc2C)c2ccccc12	25.5	62.2*	7.7	25.7	-2.9	61.1*	12.2	21.7*
CCCCOCCCNC(=O)C[C@@H]1C[C@@]2(C(=O)OC)CCCCC=C2N(Cc2cccc3ccccc23)C1=O	/	/	9.6	/	/	/	/	/
COc1ccc(C(=O)Nc2ccccc2C(=O)N/N=C/c2ccco2)cc1	49.7	48.5*	84.0*	29.0	78.5*	2.2	17.9*	20.0*
O=C(CN(C(=O)c1csnn1)c1ccccc1C(F)(F)F)NC1CCCCC1	/	/	3.8	/	5.9	/	/	/
Cc1ccc(C(=O)O/N=C(\N)Cc2cccs2)cc1[N+](=O)[O-]	/	/	9.6	/	-6.5	/	/	/
Cc1nc2ccccc2cc1OCc1ccc(Cl)cc1	10.1	70.6*	28.7	11.8	-4.1	80.3*	13.4*	4.1
COc1ccc(S(=O)(=O)N2CCCCC2c2cc(C(=O)NCc3ccccc3)no2)cc1 (centres undefined)	/	/	-10.0	/	/	/	/	/
O=C(COc1ccc2ccccc2c1)Nc1ccncc1	18.0	45.4*	26.7	3.2	-3.1	43.9*	-7.9	-2.6
